From PubChem BioAssay (Tox21) come the findings set out here.

Values joined by “and” are separate entries in the source; they are usually repeats but may differ in a detail not shown here. Equal values may be shown once. Records with an inconclusive call do not appear. Entries that show only a call come without a potency. A structure can be active in one record and inactive in another. Active and inactive are the calls of the source. Calls follow the shape of the dose curve; as a rule, active = well fitted cell-killing curve with a large enough effect in the repeat runs; inconclusive = weak or mixed curves, or effect the other way; inactive = flat fitted curve, though single readings scatter. Starred links: 1 amine or outer side, 2 acyl side, 3 side chain; linkers in the order of their positions; H or OH if unused. Positions of bridges follow the written chain, without caps; N, C: chain ends. Non-standard residues stand in square brackets, D forms with d. Residues, ends and D or L forms follow the SMILES beside them. Chains are numbered I, II in the order given. Actinocin(9to1) = Cc1c2oc3c(C)ccc(C(=O)[*:1])c3nc-2c(C(=O)[*:2])c(N)c1=O; NMeV = CN[C@H](C(=O)O)C(C)C; Sar = CNCC(=O)O
Potency is read from the fitted curve at half-maximal effect.

A short description of the assay: qHTS RealTime-Glo MT Cell Viability Assay in HEK293 cells - 16 hour (AID 1224872). Also: nearly all actives have a fitted effect of over 50% in size. As to activity change, negative = cytotoxicity: top concentration of the series differs between compounds. The settings on record: RealTime-Glo luminescence; series mostly up to 76.8 µM. The source says: National Center for Advancing Translational Sciences [NCATS]
NIH Chemical Genomics Center [NCGC]
U.S. Environmental Protection Agency [EPA]
National Institutes of Environmental Health Sciences [NIEHS]
National Toxicology Program [NTP]
U.S. Food and Drug Administration [FDA]
Measure of cell viability is critical in the cell-base assay. Analysis of cell viability is necessary for the characterization of cell responses to cytotoxic drugs and environmental stress. A RealTime-Glo MT Cell Viability Assay to monitor cell viability in real time of continues cell culture during 40 hours of compound treatment was used to screen Tox21 10K library compounds in Hek293 cells. The RealTime-Glo MT Cell Viability Assay is a nonlytic, homogeneous, bioluminescent method to measure cell viability in real time using a simple, plate-based method. The assay involves adding NanoLuc luciferase and a cell-permeant prosubstrate to cells in culture. Viable cells reduce the proprietary prosubstrate to generate a substrate for NanoLuc luciferase. This substrate diffuses from cells into the surrounding culture medium, where it is rapidly used by the NanoLuc Enzyme to produce a luminescent signal. The signal correlates with the number of viable cells, making the assay well suited for cytotoxicity studies.
Tox21 Assay Protocol Summary:
The mixture of Hek293 cell suspension and reagents were dispensed at 600cells/6 ul/well in 1536-well tissue culture treated black solid bottom plates using a Multidrop dispenser. After the assay plates were incubated at a 37 C/5% CO2 incubator for 5 hours, 23 nL of compounds dissolved in DMSO, positive and negative controls was transferred to the assay plate by a pintool work station. The plates were incubated at 37 C for 40 hours. The luminescence intensity were measured at 0h, 8h, 16h, 24h, 32h and 40h time points using ViewLux plate reader during compound treatment.
(Quantitative high-throughput screening tests each substance at several concentrations.)
For the compound `OCC(CO)N[C@H]1C[C@](O)(CO)[C@@H](O)[C@H](O)[C@H]1O`, the Potency entry is “inactive”.

On to `CCCCCCCCCCCCc1ccccc1O`, for which the Potency was 43.1 µM (active) and 43.6 µM (active).

As to `CC(C)(O)CCC(C)(C)O`, the Potency entry was “inactive”.

For `CC(C)(C)NCC(O)c1cc(O)cc(O)c1` (stereo not given), the Potency result is “inactive”.

`Cc1ccnc2c1NC(=O)c1cccnc1N2C1CC1`: the Potency result was “inactive”.

Turning to `Nc1cc(S(=O)(=O)O)cc2cc(S(=O)(=O)O)cc(O)c12`, the Potency result was “inactive”.

In the case of `CN(C)c1ccc(C(=C2C=CC(=[N+](C)C)C=C2)c2ccccc2)cc1`, the Potency was 3.01 µM (active) [middle of 4 runs].

As to `CC(=O)N[C@@H](CS)C(=O)O`, the Potency entry was “inactive”.

Consider `CC(C)CCCCCCc1ccc(O)cc1`, for which the Potency was 3.96 µM (active).

For the compound `CC(C(O)c1ccc(O)cc1)N1CCC(Cc2ccccc2)CC1` (stereo not given), the Potency entry was “inactive”.

For the compound `C/C=C/c1ccc(OCC)c(O)c1`, the Potency result is “inactive”.

Take `COc1ccc(CCN2CCC(Nc3nc4ccccc4n3Cc3ccc(F)cc3)CC2)cc1`: the Potency was 8.9 µM (active) and 9.52 µM (active).

Take `NCCCCCC(=O)O`: the Potency entry was “inactive”.

On to `Nc1ccc(O)cc1`, for which the Potency was 40.4 µM (active) and inactive.

Consider `CCCNC(C)C(=O)Nc1ccccc1C` (stereo not given), for which the Potency entry is “inactive”.

As for `NC12CC3CC(CC(C3)C1)C2`, the Potency result was “inactive”.

For the compound `Cc1cc(OCCOCC[N+](C)(C)Cc2ccccc2)ccc1C(C)(C)CC(C)(C)C`, the Potency is 19.4 µM (active) and 19 µM (active).

`CCCCC/C=C/CC1CC(=O)OC1=O` (stereo not given): the Potency result is “inactive”.

`O=C(O)c1cc(Cl)cc(Cl)c1`: the Potency result was “inactive”.

Take `C[N+]1([O-])CCOCC1`: the Potency entry was “inactive”.

Consider `c1cc(C(c2ccc(OCC3CO3)cc2)C(c2ccc(OCC3CO3)cc2)c2ccc(OCC3CO3)cc2)ccc1OCC1CO1` (stereo not given), for which the Potency result is “inactive”.

For the compound `CC(C)(C)c1cc(C(C)(C)C)c(O)c(C(C)(C)C)c1`, the Potency entry is “inactive”.

With `O=C1Nc2ccccc2C1(c1ccc(O)cc1)c1ccc(O)cc1`, the Potency result is “inactive”.

Take `CN(C)c1ccc2nc3ccc(=[N+](C)C)cc-3sc2c1`: the Potency was 2.97 µM (active) and 3.09 µM (active) and 2.68 µM (active).

Consider `COc1cc(C(=S)N2CCOCC2)ccc1O`, for which the Potency result was “inactive”.

Consider `Nc1nc2ccccc2[nH]1`, for which the Potency result was “inactive”.

Consider `[Cl][In]([Cl])[Cl]`, for which the Potency entry is “inactive”.

As to `CC(C)(C)c1ccccc1`, the Potency result was “inactive”.

As to `CCN(CC)c1ccc2c(C)cc(=O)oc2c1`, the Potency was 39.2 µM (active).

As for `CCCCCCCCCCCC[N+](C)(C)C`, the Potency result is “inactive”.

Consider `NC(N)=Nc1nc(CSCC/C(N)=N/S(N)(=O)=O)cs1`, for which the Potency result was “inactive”.

With `O=C(Oc1ccccc1)c1ccccc1O`, the Potency entry was “inactive”.

As for `Nc1cc(Cl)c(-c2cc(Cl)c(N)cc2Cl)cc1Cl`, the Potency was 24.5 µM (active).

`NC(Cc1ccc(Cl)cc1)C(=O)O` (stereo not given): the activity change, negative = cytotoxicity was 9.16% [at 0.29 µM] (inactive).

On to `Cc1ccc(-c2cc(C(F)(F)F)nn2-c2ccc(S(N)(=O)=O)cc2)cc1`, for which the Potency is 38.7 µM (active) and 27.5 µM (active) and inactive.

For the compound `c1cnc2cc3c(cc2n1)C1CNCC3C1`, the Potency entry is “inactive”.

As to `Cc1c2oc3c(C)ccc(C(=O)N[C@@H]4C(=O)N[C@H](C(C)C)C(=O)N5CCC[C@H]5C(=O)N(C)CC(=O)N(C)[C@@H](C(C)C)C(=O)O[C@@H]4C)c3nc-2c(C(=O)N[C@@H]2C(=O)N[C@H](C(C)C)C(=O)N3CCC[C@H]3C(=O)N(C)CC(=O)N(C)[C@@H](C(C)C)C(=O)O[C@@H]2C)c(N)c1=O` (I: T[dV]P[Sar][NMeV] / II: T[dV]P[Sar][NMeV]; ester I:1-I:C, II:1-II:C; linker I:N-II:N via Actinocin(9to1)), the Potency is 33.7 nM (active) and 120 nM (active).

For the compound `CC(C)CCOC(=O)c1ccc(N(C)C)cc1`, the Potency entry was “inactive”.

Take `Cc1scc2c1N(C(=O)CN1CCN(C)CC1)c1ccccc1NC2=O`: the Potency result is “inactive”.

Regarding `CCCCCCCCCCCCCC[P+](CCCC)(CCCC)CCCC`, the Potency was 5.46 µM (active) and 549 nM (active).
